26 compounds from PubChem BioAssay (NCATS) can be followed below.

Test [1] addresses Cytochrome P450 3A7 (Homo sapiens) (UniProt P24462). Put plainly: Cytochrome P450 family 3 subfamily A member 7 (CYP3A7) small molecule antagonists: luciferase biochemical qHTS assay (AID 1963596). Also: nearly all actives have a fitted effect of over 40% in size. The method, boiled down: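 Luminescence read-out (relative luminescence units) after 20 min with detection reagent, which stops the reaction. Enzyme, proluciferin substrate and compound preincubated 10 min, RT; NADPH regeneration system then started 1 h reaction. Ketoconazole as positive control.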
On the technique in general: Quantitative high-throughput screening tests each substance at several concentrations.

A short description of test [2]: Viability qHTS for spleen associated tyrosine kinase inhibitor (SYKi) naive MV4-11 cells (AID 1963823). Also: nearly all actives have a fitted effect of over 40% in size. An outline of the steps: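 Cells: MV4-11, SYK inhibitor naive, 500 per well. Treatment: library compounds, 72 hr, 37 C, 5% CO2. Read-out: CellTiter-Glo luminescence after 10 min RT.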
The nature of test [3]: Viability qHTS for spleen associated tyrosine kinase inhibitor (SYKi) drug resistant MV4-11 cells (AID 1963824). Also: nearly all actives have a fitted effect of over 35% in size. An outline of the steps: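 SYK inhibitor-resistant MV4-11 AML cells, 500 per well, added to predispensed compounds and incubated 72 hr at 37 C, 5% CO2. Viability measured by CellTiter-Glo luminescence after 10 min at room temperature.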
Test [4] is described as follows: Quantitative highthroughput screen to assess conditional lethalithy of NOMO1 cells grown in RPMI1640 with untreated serum (RPMI+s) (AID 1963876). Also: nearly all actives have a fitted effect of over 35% in size.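 As to Viability: 100% = DMSO wells and 0% = empty wells without cells.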 An outline of the steps:
(§1)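 Each medium arm—HPLM with 10% dialyzed FBS, or RPMI1640 with 5 mM glucose and 10% untreated or dialyzed FBS—was screened against an 11-point, 3-fold compound titration for 48 h at 37 °C, with CellTiter-Glo luminescence as endpoint.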

Test [5] in a line: Quantitative highthroughput screen to assess conditional lethalithy of NOMO1 cells grown in RPMI1640 with dialyzed fetal bovine serum (RPMI+ds) (AID 1963877). Also: nearly all actives have a fitted effect of over 30% in size.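 As to Viability: series mostly up to about 46 µM; 100% = DMSO control wells and 0% = empty wells.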 The method, boiled down:
as §1

Test [6] can be described thus: Quantitative highthroughput screen to assess conditional lethalithy of NOMO1 cells grown in Human Plasma-Like Medium with dialyzed fetal bovine serum (HPLM+ds) (AID 1963878). Also: nearly all actives have a fitted effect of over 35% in size.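 As to Viability: 100% = DMSO wells and 0% = empty wells on each plate.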 An outline of the steps:
as §1

A short description of test [7]: Quantitative highthroughput screen to assess conditional lethalithy of P12 Ichikawa cells grown in Human Plasma-Like Medium with dialyzed fetal bovine serum (HPLM+ds) (AID 1963879). Also: nearly all actives have a fitted effect of over 35% in size. As to Viability: series mostly up to about 46 µM. The conditions noted are these: Potency: viability. The method, boiled down:
as §1

A short description of test [8]: Quantitative highthroughput screen to assess conditional lethalithy of P12 Ichikawa cells grown in RPMI1640 with dialyzed fetal bovine serum (RPMI+ds) (AID 1963880). Also: nearly all actives have a fitted effect of over 35% in size.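 As to Viability: 100% = DMSO wells and 0% = empty wells on each plate.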 Conditions: Potency: P12-Ichikawa viability. The method, boiled down:
as §1

The nature of test [9]: Quantitative highthroughput screen to assess conditional lethalithy of P12 Ichikawa cells grown in RPMI1640 with untreated serum (RPMI+s) (AID 1963881). Also: nearly all actives have a fitted effect of over 35% in size.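 As to Viability: series mostly up to about 46 µM; 100% = DMSO wells and 0% = empty wells without cells.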 Conditions: Potency: viability. An outline of the steps:
as §1

Test [10] can be described thus: Quantitative highthroughput screen to assess conditional lethalithy of SEM cells grown in Human Plasma-Like Medium with dialyzed fetal bovine serum (HPLM+ds) (AID 1963882). Also: nearly all actives have a fitted effect of over 35% in size. As to Viability: series mostly up to about 46 µM. An outline of the steps:
as §1

Test [11] is described as follows: Quantitative highthroughput screen to assess conditional lethalithy of SEM cells grown in RPMI1640 with unreated serum (RPMI+s) (AID 1963883). Also: nearly all actives have a fitted effect of over 35% in size.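 As to Viability: 100% = DMSO wells and 0% = empty wells without cells.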 The method, boiled down:
as §1

Test [12] is described as follows: Quantitative highthroughput screen to assess conditional lethalithy of SEM cells grown in RPMI1640 with dialyzed fetal bovine serum (RPMI+ds) (AID 1963884). Also: nearly all actives have a fitted effect of over 35% in size.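 As to Viability: series mostly up to about 46 µM; 100% = DMSO control wells and 0% = empty wells without cells.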 An outline of the steps: as §1
Test [13] in a line: Cellular viability qHTS for adrenocortical cancer (ACC) cell line SW-13 (AID 1963989). Also: nearly all actives have a fitted effect of over 65% in size.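 As to activity (max response): cells grown in serum-free medium with ITS supplement; % is scaled to controls: 0 for no effect and ±100 for the full control effect.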 The conditions noted are these: SW-13 ACC cells viability, CellTiter-Glo, 48 h; activity (max response): stronger effect = lower value. An outline of the steps: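 Compound titrations (up to 46 uM final, in DMSO) were applied to SW-13 cells for 48 h at 37C/5% CO2. Reading used CellTiter-Glo after 20 min at room temperature; fitted curves yielded IC50 and efficacy.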

Test [14] can be described thus: Cellular viability qHTS for adrenocortical cancer (ACC) cell line NCI-H295R (AID 1963990). Also: nearly all actives have a fitted effect of over 60% in size. An outline of the steps: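 Readout: CellTiter-Glo luminescence, 20 min RT. Exposure: 48 h, 37C/5% CO2. Cells: NCI-H295R, ITS-DMEM serum-free. Range: up to 46 uM. Analysis: 4PL fit, IC50 plus efficacy.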

“And” between values parts separate entries of the source, which are not always exact repeats. Equal values may be shown once. Records with an inconclusive call do not appear. More than one record can exist for a structure, and the calls need not agree. Values without a mark were called inactive. The source made the active and inactive calls. Calls follow the shape of the dose curve; as a rule, active = well fitted curve in the direction sought with a large enough effect; inconclusive = small, poorly fitted or top-dose-only effect, or another doubt; inactive = no such curve, though single readings can be large; an effect the other way counts as inactive or inconclusive. Peptide text beside a SMILES is read from it.
Potency is read from the fitted curve at half-maximal effect.

Cytochrome P450 3A7 (Homo sapiens), sequence (P24462 whole entry, looked up): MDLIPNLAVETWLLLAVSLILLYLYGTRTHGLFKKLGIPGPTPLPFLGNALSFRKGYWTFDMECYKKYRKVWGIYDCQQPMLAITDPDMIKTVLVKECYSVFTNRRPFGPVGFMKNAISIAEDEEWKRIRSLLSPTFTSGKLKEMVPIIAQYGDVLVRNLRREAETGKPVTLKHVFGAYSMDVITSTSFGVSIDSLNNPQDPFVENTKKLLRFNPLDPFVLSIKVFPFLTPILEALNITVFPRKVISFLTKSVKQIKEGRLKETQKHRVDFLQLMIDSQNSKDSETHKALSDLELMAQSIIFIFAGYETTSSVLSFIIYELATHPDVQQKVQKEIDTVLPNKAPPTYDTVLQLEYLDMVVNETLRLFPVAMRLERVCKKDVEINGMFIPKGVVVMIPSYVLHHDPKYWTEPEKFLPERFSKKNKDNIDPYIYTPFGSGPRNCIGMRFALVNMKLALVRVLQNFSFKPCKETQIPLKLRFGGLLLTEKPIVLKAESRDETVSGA

On to `O=C(O)CCC(=O)O`, for which the Potency entry in test [1], in test [2] and in test [3] was “inactive” throughout.
Consider `Cc1cc(F)ccc1-c1nc(NCCN=C(N)NC#N)nc2c1ccc(=O)n2-c1c(F)cccc1F`, for which, in test [1], the Potency result is “inactive”. For the same compound, the Potency in test [2] and in test [3] was 14.6 µM (active) each time.
In the case of `O=C1N(CC2CCCCN2)CCN1c1ccccc1` (stereo unspecified), the Potency result in test [1], in test [2] and in test [3] was “inactive” each time.
With `COc1cc(Nc2c(C#N)cnc3cc(OCCCN4CCN(C)CC4)c(OC)cc23)c(Cl)cc1Cl`, the Potency was 15.5 µM (active) in test [1]; 944 nM (active) and 1.3 µM (active) and 1.18 µM (active) in test [2]; 944 nM (active) and 1.16 µM (active) and 590 nM (active) in test [3]; 7.43 µM (active) in test [4]; 8.33 µM (active) in [5]; 3.72 µM (active) in test [6]. For the same compound, the Potency in test [7] is 3.72 µM (active); in [8], 5.26 µM (active); in test [9] it was 4.69 µM (active); in test [10] it was 1.66 µM (active); in [11], 1.87 µM (active); in test [12], 2.35 µM (active). For the same compound, the Potency in test [13] was 4.61 µM (active) and 2 µM (active); in [14], 4.61 µM (active) and 3.55 µM (active).
`CC(=O)N1CCN(NC(=O)c2ccc(F)cc2)CC1`: the Potency entry in [1], in [2] and in test [3] was “inactive” each time.
In the case of `CCCCNC(=O)[C@@H]1Cc2ccccc2N1C(=O)[C@@H](N)CC`, the Potency result in [1], in [2] and in test [3] was “inactive” each time.
For the compound `CCOC(=O)N1CCC(N2CCC[C@@H](NC(=O)c3ccccc3C)C2)CC1`, the Potency result in [1] was “inactive”. Also, the Potency in [2] was 16.4 µM (active); in test [3] it was 14.6 µM (active).
Taken in the same sequence, the figures for `CC(C)(C)OC(=O)N1CCC(OCc2nc(-c3ccncc3)no2)CC1` were “inactive”, “inactive” and “inactive”.
On the same counts, the results for `Cn1cc(-c2cnc3ccc4ccc(CS(=O)(=O)NCc5ccccn5)cc4c(=O)c3c2)cn1` are “inactive”, 14.6 µM (active) and 11.6 µM (active).
Regarding `COC(=O)[C@H](Cc1ccccc1)NC(=O)[C@@H](N)CC(=O)O` (H-Asp-Phe-OMe), the Potency entry in test [1], in test [2], in test [3], in test [4], in test [5] and in [6] was “inactive” each time. For the same compound, the Potency entry in test [7], in test [8], in test [9], in [10], in test [11] and in test [12] was “inactive” each time. Besides, the Potency result in [14] is “inactive”. In addition, the activity (max response) in [13] is 0.253% and -5.37%.
With `C[C@@H]1CN(c2c(F)c(F)c3c(=O)c(C(=O)O)cn(C4CC4)c3c2F)C[C@H](C)N1`, the Potency entry in test [1], in test [2] and in [14] was “inactive” in each case. In addition, the Potency in [3] is 4.61 µM (active). In addition, in test [3], the viability, % of control was 79.8% [at 9.25 µM]. Also, in test [13], the activity (max response) is 12.9%.
Regarding `O=C(O)CSCC(=O)NC1CCSC1=O` (stereo unspecified), the Potency result in test [1], in [2], in [3], in test [4], in [5] and in test [6] was “inactive” in each case. Also, the Potency result in [7], in test [8], in test [9], in test [10], in [11] and in [12] was “inactive” throughout. In addition, the Potency entry in test [14] was “inactive”. The activity (max response) in [13] is 1.69% and -8.03%.
On to `CNC(=O)c1cc(Oc2ccc3nc(N[C@@H]4CCCC[C@H]4O)sc3c2)ccn1`, for which the Potency result in [1] was “inactive”. The results for the Potency in test [2] and in [3] were 13 µM (active) and 11.6 µM (active), respectively.
For `O=C(NC1CCN(CC(F)(F)F)CC1)c1ccc(-c2cccc(F)c2)nc1`, the Potency entry in test [1], in test [2] and in test [3] was “inactive” in each case.
As for `O=C(OC1C[C@H]2CC[C@@H](C1)[N+]21CCCC1)C(O)(c1ccccc1)c1ccccc1` (stereo partly specified), the Potency result in test [1], in test [2], in test [3], in test [4], in [5] and in test [6] was “inactive” each time. Further, the Potency entry in [7], in test [8], in test [9], in test [10], in test [11] and in [12] was “inactive” in each case. In [14], the Potency result is “inactive”. In test [13], the activity (max response) was -1.15%.
Regarding `O=C(C1CC1)N1CC[C@@H](Cc2n[nH]c(=O)n2-c2ccc(-c3ccc4occc4c3)cc2)C1`, the Potency in [1] is 0.536 µM (active); in test [3] it was 18.6 µM (active). Also, the Potency result in [2], in test [4], in test [5], in [6], in test [7] and in [8] was “inactive” throughout. Besides, in test [9], the Potency entry is “inactive”.
For `COc1cccc(NC[C@@H](O)Cn2c3ccc(Br)cc3c3cc(Br)ccc32)c1`, the Potency result in [1] is “inactive”. Moreover, the Potency in test [2] is 18.4 µM (active); in test [3], 16.4 µM (active).
On the same counts, the results for `O=C(Nc1nnc(-c2ccc3c(c2)OCCO3)o1)C1CCCCC1` are “inactive”, “inactive” and “inactive”.
On the same counts, the results for `O=C(COc1ccc(Cl)cc1)NC1CCC(NC(=O)COc2ccc(Cl)cc2)CC1` (stereo unspecified) are “inactive”, “inactive” and “inactive”.
Taken in the same sequence, the figures for `C=CCOc1ccccc1OCC(O)CNC(C)C` (stereo unspecified) were “inactive”, “inactive” and “inactive”.
`NC(Cc1c[nH]c2ccccc12)C(=O)NC(CCC(=O)O)C(=O)O` (stereo unspecified): the Potency result in test [1] and in [3] was “inactive” in each case. The Potency in [2] was 2.91 µM (active).
As for `CCOC(=O)c1ncn2c1CN(C)C(=O)c1cc(F)ccc1-2`, the Potency entry in test [1], in test [2], in [3], in [4], in [5] and in [14] was “inactive” in each case. The Potency in [6] was 20.9 µM (active); in test [7], 3.72 µM (active).
As for `COc1nc(C)nc(Cl)c1NC1=NCCN1`, the Potency result in [1], in test [2], in test [3], in test [4], in [5] and in test [6] was “inactive” in each case. The Potency entry in test [7], in [8], in test [9], in test [11] and in [14] was “inactive” throughout. The activity (max response) in test [13] was -1.64%.
Consider `O=NN(CCCl)C(=O)NC1CCCCC1`, for which the Potency entry in test [1], in test [2], in test [3], in [4], in [5] and in [6] was “inactive” each time. Besides, the Potency result in test [7], in [8], in test [9], in test [10], in [11] and in [14] was “inactive” throughout. Also, the activity (max response) in test [13] is 15.5% and -13.1%.
For the compound `CC(C)Cn1cnc2c(N)nc3ccccc3c21`, the Potency entry in test [1], in test [2], in test [3], in [4], in [5] and in [6] was “inactive” in each case. In addition, the Potency result in test [7], in [8], in test [9], in test [10], in test [11] and in test [12] was “inactive” each time. Also, the Potency result in test [14] was “inactive”. In addition, in [13], the activity (max response) is 0.433% and -11.1%.
In the case of `O=C(O)c1cc(=O)c2c(OCC(O)COc3cccc4oc(C(=O)O)cc(=O)c34)cccc2o1`, the Potency entry in test [1], in test [2], in test [3], in test [4], in test [5] and in test [6] was “inactive” throughout. Also, the Potency result in [7], in test [8], in [9], in test [11], in [12] and in [14] was “inactive” throughout. For the same compound, the activity (max response) in [13] is 10.3% and -0.0262%.
